# Assay results: PubChem BioAssay (NCATS)
# Inconclusive results are not listed. Entries that show only a call come without a potency. Unmarked numbers belong to inactive results. The source made the active and inactive calls. Unless noted, the call rests on the fitted dose curve.
# Experiments:
# [1] = qHTS for Inhibitors of the Functional Ribonucleoprotein Complex (vRNP) of Lassa (LASV) Arenavirus: LASV Primary Screen - GLuc reporter signal (AID 1347082; calls by dose curve; tested in HEK293 reporter line; further: nearly all actives have a fitted effect of over 60% in size); conditions: LASV minigenome vRNP, Gaussia luciferase reporter; series mostly up to 57.5 µM
# [2] = qHTS for Inhibitors of the Functional Ribonucleoprotein Complex (vRNP) of Lassa (LASV) Arenavirus: Viability assay - alamar blue signal for LASV Primary Screen (AID 1347083; calls by dose curve; tested in HEK293 reporter line; further: nearly all actives have a fitted effect of over 80% in size); conditions: cell viability, alamar blue fluorescence (LASV minigenome counter-screen); series mostly up to 57.5 µM
# [3] = qHTS for Inhibitors of the Functional Ribonucleoprotein Complex (vRNP) of Lymphocytic Choriomeningitis Arenaviruses (LCMV): Viability assay - alamar blue signal for LCMV Primary Screen (AID 1347085; calls by dose curve; tested in HEK293 reporter line; further: nearly all actives have a fitted effect of over 80% in size); conditions: alamar blue viability counter-screen, LCMV vRNP screen cells; series mostly up to 57.5 µM
# [4] = biological target: Nucleoprotein (Lymphocytic choriomeningitis virus (strain Armstrong)) (UniProt P09992); test: qHTS for Inhibitors of the Functional Ribonucleoprotein Complex (vRNP) of Lymphocytic Choriomeningitis Arenaviruses (LCMV): LCMV Primary Screen - GLuc reporter signal (AID 1347086); conditions: LCMV minigenome vRNP cell assay, Gaussia luciferase reporter; series mostly up to 57.5 µM; further: nearly all actives have a fitted effect of over 70% in size
# Potency means the concentration at half of the fitted maximal effect.
# Chain of Nucleoprotein (Lymphocytic choriomeningitis virus (strain Armstrong)) (P09992 whole entry, looked up): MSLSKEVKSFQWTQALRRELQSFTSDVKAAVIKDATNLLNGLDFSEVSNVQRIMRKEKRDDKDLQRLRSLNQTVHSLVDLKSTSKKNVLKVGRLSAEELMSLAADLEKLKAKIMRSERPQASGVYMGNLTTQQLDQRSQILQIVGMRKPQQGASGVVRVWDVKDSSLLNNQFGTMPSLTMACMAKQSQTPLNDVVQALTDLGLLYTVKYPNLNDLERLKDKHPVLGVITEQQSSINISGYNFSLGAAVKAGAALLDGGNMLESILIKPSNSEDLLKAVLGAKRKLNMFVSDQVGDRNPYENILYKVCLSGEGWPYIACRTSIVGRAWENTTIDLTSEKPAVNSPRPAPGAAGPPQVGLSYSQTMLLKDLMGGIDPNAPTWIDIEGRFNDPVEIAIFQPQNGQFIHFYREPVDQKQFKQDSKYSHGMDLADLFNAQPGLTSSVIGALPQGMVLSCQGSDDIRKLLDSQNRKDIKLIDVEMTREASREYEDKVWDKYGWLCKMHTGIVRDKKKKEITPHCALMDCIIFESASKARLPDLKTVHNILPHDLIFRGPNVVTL
SMILES,Potency [1],Potency [2],Potency [3],Potency [4]
C[C@@H]1CC[C@@]23COC(=O)C2=CCC[C@@H]3[C@@]1(C)CC/C(=C/CO)CO,inactive,inactive,inactive,inactive
CC[C@H]1O[C@]2(CC[C@@H]1C)C[C@@H]1C[C@@H](C/C=C(\C)C[C@@H](C)/C=C/C=C3\CO[C@@H]4[C@H](O)C(C)=C[C@@H](C(=O)O1)[C@]34O)O2,inactive,inactive,inactive,inactive
CC/C=C\CCCCCO,inactive,inactive,inactive,inactive
CCCC(=O)OC,inactive,inactive,inactive,inactive
O=C1CCCC2[C@@H]3CCC[N@+]4([O-])CCC[C@H](CN12)C34 (stereo not given in full),inactive,inactive,inactive,inactive
COc1c(C(=O)/C=C/c2ccccc2)ccc2c1C=CC(C)(C)O2,inactive,inactive,inactive,inactive
CC1=C[C@H](O)CC(C)(C)[C@H]1/C=C/C(C)=C/C=C/C(C)=C/C=C/C=C(C)/C=C/C=C(C)/C=C/C1=C(C)C[C@@H](O)CC1(C)C,inactive,inactive,inactive,inactive
c1ccc(CN(Cc2ccccc2)Cc2ccccc2)cc1,inactive,inactive,inactive,inactive
C=C1CC[C@H](O)C/C1=C/C=C1\CCC[C@]2(C)[C@@H]([C@H](C)CCC(O)C(C)(C)O)CC[C@@H]12 (stereo not given in full),inactive,inactive,inactive,inactive
CC1(C)C[C@@H](O)[C@]2(C)CC[C@]3(C)C(=CCC4[C@@]5(C)CC[C@H](O)[C@](C)(CO)C5CC[C@]43C)[C@@H]2C1 (stereo not given in full),inactive,inactive,inactive,inactive
C=C(CC1CC(O)[C@]2(C)OC3CC4OC5C[C@]6(C)O[C@]7(C)CCC8OC9C[C@]%10(C)OC%11C(C)=CC(=O)OC%11CC%10OC9C[C@@H](C)C8OC7CC6O[C@]5(C)C/C=C\C4OC3CC2O1)C(=O)O (stereo not given in full),inactive,inactive,inactive,inactive
O=c1cc(-c2ccccc2)c2c(O)cc(O)cc2o1,inactive,inactive,inactive,inactive
CC(C)(O)Cc1ccccc1,inactive,inactive,inactive,inactive
C=CC[C@]12C[C@@H](OC)C(=O)C=C1O[C@@H](c1ccc(OC)c(OC)c1)[C@H]2C,inactive,inactive,inactive,inactive
CCCCCCCCCC(C)=O,inactive,inactive,inactive,inactive
CCCCCC1C(=O)CCC1CC(=O)OC (stereo not given),inactive,inactive,inactive,inactive
COC(=O)C(O)C(O)(CCC(C)C)C(=O)OC1C(OC)=CC23CCCN2CCc2cc4c(cc2C13)OCO4 (stereo not given),inactive,inactive,inactive,inactive
COc1cc2cc(Oc3ccc4ccc(=O)oc4c3)c(=O)oc2cc1O[C@@H]1O[C@H](CO)[C@@H](O)[C@H](O)[C@H]1O,inactive,inactive,inactive,inactive
CC1=CC2OC3CC4OC(=O)C=CC=CC(C(C)O)OCC(O)C(C)CC(=O)OCC2(CC1O)C4(C)C31CO1 (stereo not given),inactive,inactive,inactive,inactive
CC1(C)OC2CC3C4CC(F)C5=CC(=O)C=CC5(C)C4C(O)CC3(C)[C@]2(C(=O)CO)O1 (stereo not given in full),inactive,inactive,inactive,inactive

SMILES,Potency [1],Potency [2],Potency [3],Potency [4]
COc1cc(OC)c2c(-c3ccccc3)cc(=O)oc2c1,inactive,inactive,inactive,inactive
COc1cc2oc(=O)ccc2cc1[C@H](O)[C@@H](O)C(C)(C)O,inactive,inactive,inactive,inactive
COC(=O)c1c(C)cc(O)c(C=O)c1O,inactive,inactive,inactive,inactive
COC(=O)c1cc(=O)cc(C(=O)OC)o1,inactive,inactive,inactive,inactive
CCCCCC1CCCC(=O)O1 (stereo not given),inactive,inactive,inactive,inactive
CCCC(=O)OCC,inactive,inactive,inactive,inactive
O=CN(O)CCCP(=O)(O)O,inactive,inactive,inactive,inactive
CC1=CC(=O)O[C@@H]1[C@@]1(C)C[C@H]2OC(=O)C[C@H]3[C@@H](C)C(=O)C(O)=C1[C@@]23CO,inactive,inactive,inactive,inactive
C/C=C(\C)C(=O)O[C@H]1C[C@@]2(C)CCC(C(C)C)C2(O)CC[C@@]1(C)O (stereo not given in full),inactive,inactive,inactive,inactive
COC1=C(OC)[C@]23CCc4ccc(OC)c(OC)c4[C@]2(CCN3C)CC1=O,inactive,inactive,inactive,inactive
CCc1ccc(C=C2SC(=S)NC2=O)cc1,inactive,inactive,inactive,inactive
CCC(CC)C(=O)O,inactive,inactive,inactive,inactive
C=CC(=C)CCC=C(C)C,inactive,inactive,inactive,inactive
C/C1=C\[C@@H](O)C(C(C)C)C(OC(=O)c2ccc(O)cc2)C/C(C)=C/CC1 (stereo not given in full),inactive,inactive,inactive,inactive
COc1cc(N2CCN(C)CC2)ccc1Nc1nc(N)c(C(=O)c2c(Cl)cccc2Cl)s1,inactive,inactive,inactive,inactive
O=C(O)CC(=O)Nc1ccccc1C(=O)O,inactive,inactive,inactive,inactive
CCOC(=O)c1cccc(C(=O)OCC)n1,inactive,inactive,inactive,inactive
C=C1[C@@H]2C[C@]3(C(CC2=O)[C@]24C5C[C@H]3[C@H]2N(CC)C[C@]5(C)CC[C@@H]4O)[C@@H]1O (stereo not given in full),inactive,inactive,inactive,inactive
O=C(Nc1nnc(-c2ccco2)o1)c1cc(-c2ccccc2)nc2ccccc12,inactive,inactive,inactive,inactive
COc1ccc(C[C@@H]2c3cc(O)c(OC)cc3CCN2C)cc1O,inactive,inactive,inactive,inactive

SMILES,Potency [1],Potency [2],Potency [3],Potency [4]
COc1ccc2[nH]c3c(c2c1)CCn1c-3nc2ccccc2c1=O,inactive,inactive,inactive,inactive
CC(=O)O,inactive,inactive,inactive,inactive
C=CCNC1=C2C[C@@H](C)C[C@H](OC)[C@@H](O)[C@@H](C)C=C(C)[C@H](OC(N)=O)[C@@H](OC)C=CC=C(C)C(=O)NC(=CC1=O)C2=O,8.63 µM (active),6.85 µM (active),15.3 µM (active),4.32 µM (active)
COc1cc2c3c(c1OC)C1(C=CC(=O)C=C1)CC3N(C(C)=O)CC2 (stereo not given),inactive,inactive,inactive,inactive
C=CC(C)(CCC=C(C)C)OC(=O)C(C)C (stereo not given),inactive,inactive,inactive,inactive
O=C(/C=C/c1ccc(O)c(O)c1)O[C@@H]1C[C@](O)(C(=O)O)C[C@@H](O)[C@H]1O,inactive,inactive,inactive,inactive
O[C@@H]1CCN2Cc3ccccc3N=C12,inactive,inactive,inactive,inactive
CNC(=O)c1ccccc1Sc1ccc2c(C=Cc3ccccn3)n[nH]c2c1,inactive,17.2 µM (active),inactive,inactive
C=C(C)[C@@H]1CCC2(C(=O)O)CC[C@]3(C)[C@H](CC[C@@H]4[C@@]5(C)CCC(=O)C(C)(C)[C@@H]5CC[C@]43C)[C@@H]12 (stereo not given in full),inactive,inactive,inactive,inactive
OC[C@H]1O[C@H](OCc2ccccc2)[C@H](O[C@@H]2OC[C@@H](O)[C@H](O)[C@H]2O)[C@@H](O)[C@@H]1O,inactive,inactive,inactive,inactive
C=CCCCCCCCCCCCC(O)CC(O)COC(C)=O (stereo not given),inactive,inactive,inactive,inactive
CC(C)NC(=O)NCCCCCCS(C)=O (stereo not given),inactive,inactive,inactive,inactive
O=C(CCc1ccc(O)cc1)c1c(O)cc(O)cc1O[C@@H]1O[C@H](CO)[C@H](O)[C@H](O)[C@H]1O,inactive,inactive,inactive,inactive
O=Cc1cc2ccccc2o1,inactive,inactive,inactive,inactive
CC(C)=CCCC1(C)C=Cc2c(c(C)cc3c2[nH]c2cc(O)ccc23)O1 (stereo not given),inactive,inactive,inactive,inactive
COc1ccc(C(=O)OC2CC3CC[C@H](C2)N3C(C)=O)cc1OC (stereo not given in full),inactive,inactive,inactive,inactive
C/C=C1\CN2[C@H]3C[C@@]45c6ccccc6N(C)[C@H]4[C@@H]2CC1C3[C@H]5O (stereo not given in full),inactive,inactive,inactive,inactive
CCCCCCCCOS(=O)(=O)O,inactive,inactive,inactive,inactive
CC1(C)C=Cc2c(c3ccccc3[nH]c2=O)O1,inactive,inactive,inactive,inactive
Cc1[nH]c(C=C2C(=O)Nc3ccccc32)c(C)c1CCC(=O)O,inactive,10.9 µM (active),21.7 µM (active),34.3 µM (active)
